NS1 function inh – influenza NS1 inhibition | Potency, µM (highest dose often 46.1 µM), without a hit: at the top dose activity, positive = more growth | 0.4% of 270,000 active | AID 2326; calls by dose curve; note: actives are rising curves; nearly all actives have a fitted effect of over 50% in size
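OD600 was taken as the measure of yeast growth restored by compound in an NS1-expressing S. cerevisiae strain. Cells had been washed out of glucose medium and diluted 1:100 into galactose -URA medium, pH 6.0.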
Pf growth 48h – inhibits P. falciparum growth in the first generation, 48 h; P. falciparum luciferase growth in erythrocytes, 48 h; 5.9% of 310,000 active; Potency, µM (top dose mostly 28.7 µM), for the others: top-dose activity change, negative = inhibition, usual class: inhibitors; note: % is set by controls: 0 for no effect and ±100 for the full control effect
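Here the parasites carry a stable luciferase gene and grow inside erythrocytes in Albumax-based RPMI medium with compound for one erythrocytic cycle. Activity is scored as loss of luminescent signal.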
Pf growth 96h – P. falciparum growth inhibition at 96 hour, primary screen for plastid delayed-death inhibitors. P. falciparum luciferase reporter growth, 96 h. Potency, µM (series often up to 28.7 µM), inactives show at the highest dose activity change, negative = inhibition, usual class: inhibitors. 6.9% of 320,000 active; note: % is set by controls: 0 for no effect and ±100 for the full control effect
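Parasite growth measured via integrated firefly luciferase reporter in P. falciparum. Infected erythrocytes at 2% hematocrit, 0.05% parasitemia final were treated 96 hours at 37 C under 5% CO2, and luminescence was read.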
AMA1-RON2 inh – inhibitors of Plasmodium falciparum AMA1-RON2 interaction; AID 720542; 0.2% of 360,000 active; Potency, µM (top dose mostly 58.2 µM), for the others: top-dose activity change, negative = inhibition, hits mostly inhibitors; AlphaScreen AMA1-biotinylated RON2 peptide binding;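 note: 0% = vehicle wells and -100% = peptide control; nearly all actives have a fitted effect of over 45% in size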
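AMA1 (3D7) with his tag at 25 nM final met compounds first, then biotinylated RON2 peptide at 25 nM; detection used donor plus acceptor beads, 10 µg/mL apiece, read by AlphaScreen after 30 min at room temperature.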
HCV inh – blocks hepatitis C virus. Huh7.5.1 HCVcc-Cre infection, luciferase reporter, 44 h. 3.4% of 340,000 active. Potency, µM (top dose mostly 41.8 µM), for inactives: top-dose activity change, negative = inhibition, actives largely listed as inhibitors; note: % is set by controls: 0 for no effect and ±100 for the full control effect
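Infectious HCVcc-Cre (~0.5 moi) was added to cells just after compound, with cells seeded 4 h earlier at 1,000 per well. Luciferase activity after 44 h culture reported infection; substrate was incubated 15 min at room temperature before reading.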
SARS PLpro yeast – inhibitors of SARS-CoV papain-like protease in yeast; 0.19% of 330,000 active; Potency, µM (highest dose often 32.9 µM), inactives show at the top dose activity, positive = growth rescue, most hits filed as activators; S. cerevisiae expressing SARS-CoV PLpro, growth rescue; calls by dose curve; note: 0% is about no effect; nearly all actives have a fitted effect of over 55% in size
Active calls of the source: *; ? = inconclusive; / = no result shown; [ ] = dose if it differs, or a comment. Sampled rows, rich in hits. Any-hit rate of the full collection: about 12%. Unless noted, calls come from the whole dose curve; as a rule, active = well fitted curve in the direction sought with a large enough effect; inconclusive = small, poorly fitted or top-dose-only effect, or another doubt; inactive = no such curve, though single readings can be large; an effect the other way counts as inactive or inconclusive. Potency is the fitted concentration of half-maximal effect.

SMILES	NS1 function inh	Pf growth 48h	Pf growth 96h	AMA1-RON2 inh	HCV inh	SARS PLpro yeast
CC(NC(=O)Cc1ccc(S(=O)(=O)N2CCCCC2)cc1)c1ccccc1 (configuration not stated)	/	12µM*	8.3µM*	-3%	-2%	2%
Cc1cccc(CN2CCC(Oc3ccc(C(=O)N4CCCCC4)cc3)CC2)c1	6%	?	9.3µM*	-13%	-12%	23%
Cc1cc(OCC(=O)Nc2ccccc2N2CCCCC2)ccc1C(C)C	/	?	10µM*	9%	?	-1%
CCOC(=O)N/N=C/c1ccc(OCCSc2ccc(Cl)cc2)c(OCC)c1	-19%	1.9µM*	3.3µM*	-8%	?	-11%
C(=C\c1nc2ccccc2[nH]1)/c1ccccc1	-109%	-35%	?	9%	11µM*	-34%
O=C(C1CCN(S(=O)(=O)N2CCC3(CC2)OCCO3)CC1)N1CCN(Cc2ccccc2)CC1	-4%	51%	?	6%	4%	-2%
COc1ccc(OCc2cc(C(=O)O)c(C)o2)cc1	-2%	123%	96%	/	/	1%
OC1(c2ccccc2)c2ccccc2-c2ncccc21 (configuration not stated)	/	-10%	?	24%	12%	0%
COc1ccc(N(CC(=O)Nc2cc(C)cc(C)c2)S(=O)(=O)c2ccccc2[N+](=O)[O-])c(OC)c1	1%	?	8.3µM*	-10%	20%	1%
N#Cc1cc[n+](CC(=O)c2ccc(NC(=O)c3ccccc3)cc2)cc1	10%	4.1µM*	3.3µM*	?	14%	0%
CCN1CCN(Cc2ccc(NC(=O)c3ccc(C)c(NC(=O)C(=O)c4c[nH]c5ccccc45)c3)cc2C(F)(F)F)CC1	5%	0.37µM*	0.41µM*	?	?	-8%
CCOc1ccc(OCC)c(S(=O)(=O)NCCOC23CC4CC(CC(C4)C2)C3)c1	-10%	?	9%	13%	10µM*	-46%
Cc1sc(NC(=O)c2ccco2)c(C(Nc2ccccn2)c2ccccc2)c1C (configuration not stated)	5%	?	?	-19%	14µM*	-30%
COc1cc(NC(=O)c2ccc(NS(=O)(=O)c3c(C)noc3C)cc2)cc(OC)c1	-31%	?	0.33µM*	-10%	-20%	2%
C=CCNc1nc(C(=O)OCC(=O)N(Cc2ccccc2)C(C)C)cs1	/	35%	18%	-7%	5%	1%
CCc1ccccc1Nc1nc(N)nc(COC(=O)CCC(=O)c2ccc(F)cc2)n1	/	?	?	27%	7%	-2%
COc1ccc(/C=C2/NC(=O)CNC2=O)cc1	9%	10%	23%	-2%	9%	2%
CCCS(=O)(=O)NC(=O)C1(C)CCCN(C(=O)COc2ccccc2)C1 (configuration not stated)	/	/	/	0%	/	/
COc1ccc(NC(=O)CN2CCCCC2)cc1S(=O)(=O)N1CCCCC1	/	/	/	12%	5%	-1%
CCN(CC)S(=O)(=O)c1ccc(Cl)c(NC(=O)COc2ccc(OC)cc2)c1	10%	0%	13%	-8%	-12%	-2%
c1csc(CNc2nc(-c3cccs3)nc3ccccc23)c1	/	-26%	?	3%	?	-20%
COC(=O)c1ccc(NS(=O)(=O)c2cc(-c3cc(C)no3)ccc2OC)cc1	-12%	?	-46%	-3%	-10%	29%
Cc1ccc(S(=O)(=O)N2CCN(c3nc(C)nc4sc(C)c(C)c34)CC2)cc1	-18%	23%	-13%	/	6%	0%
COc1ccc(CCNC(=O)C(=O)NCC2OCCN2S(=O)(=O)c2cccs2)cc1 (configuration not stated)	0%	-2%	-11%	14%	1%	-3%
CC1=CC(C)(C)N(S(=O)(=O)c2ccc(C)cc2)c2ccccc21	-5%	/	10µM*	-1%	-1%	-25%
SMILES	NS1 function inh	Pf growth 48h	Pf growth 96h	AMA1-RON2 inh	HCV inh	SARS PLpro yeast
C#CCNC(=O)C1=C[C@@H](c2ccc(C(F)(F)F)cc2)[C@H](CCCO)[C@@H](OCC)O1	0%	?	12µM*	7%	7%	0%
Cc1csc(CN(C)C(=O)CC2C(=O)NCCN2Cc2ccc(Cl)c(F)c2)n1 (configuration not stated)	23%	-10%	9.3µM*	15%	18%	-3%
N#Cc1c(N2CCN(C(=O)c3ccco3)CC2)nc(-c2ccccc2)c2c1CCCC2	16%	?	16%[5.75 µM]	-28%	?	-25%
Cc1ccc(C2CC(c3cccs3)=NN2S(=O)(=O)c2ccc(C)cc2)cc1 (configuration not stated)	-7%	?	2.9µM*	-9%	?	-41%
O=C(Cc1cccc(C(F)(F)F)c1)Nc1ccc(S(=O)(=O)N2CCCC2)cc1	/	?	?	1%	?	-5%
CCN(C(=O)CSc1nc2cc(C(=O)OC)ccc2c(=O)n1Cc1ccco1)c1cccc(C)c1	-3%	4.7µM*	-7%	3%	?	3%
CC(=O)c1ccc(NS(=O)(=O)c2ccc(-c3cnc(C4CC4)o3)cc2)cc1	-1%	34%	-27%	-11%	12%	0%
Cc1ccc(-n2nc3c(=O)n(CCCC(=O)NC4CCC(C)CC4)nc(C)c3c2C)cc1 (configuration not stated)	-1%	?	25%	-3%	22%	4%
COc1cc2cc[n+](Cc3ccc([N+](=O)[O-])cc3)cc2cc1OC	1%	4.7µM*	3.3µM*	1%	6%	2%
CCOC(=O)c1c(Cc2ccccc2)c[nH]c1C	/	32%	4%	0%	9%	-6%
COc1ccc2c(Cl)c(C(=O)NCCCn3ccnc3)sc2c1Cl	0%	10µM*	?	6%	?	1%
CSc1ncccc1C(=O)OCC(=O)NC(C)CCc1ccccc1 (configuration not stated)	/	/	/	-7%	-14%	-1%
O=C(NCc1ccccc1)N1CCC(CO)(Cc2cccc(F)c2)CC1	-4%	1%	5%	-5%	8%	-1%
CCCC(c1nnnn1Cc1ccc(OC)cc1)N1CCN(c2ccccc2OC)CC1 (configuration not stated)	-50%	10µM*	/	-15%	?	-2%
Cn1c(CCN2CCCC2)nc2cc(NC(=O)COc3ccc(Cl)cc3)ccc21	/	/	/	25%	/	/
Cc1nc2ccccc2cc1OCc1ccccc1	-117%	48%	76%	11%	10µM*	-2%
CC(=O)N1CC(C)Oc2ccc(S(=O)(=O)NC(CC(=O)O)c3ccccc3C)cc21 (configuration not stated)	1%	19%	144%	-2%	27%	0%
FC(F)(F)c1cccc(NC(=S)NNC(=S)Nc2ccc(Cl)cc2)c1	-33%	?	12µM*	/	/	-18%

Screens deposited in PubChem BioAssay by National Center for Advancing Translational Sciences (NCATS).
